CRFBP-R2 agonist – agonists of CRF-BP/CRF-R2 complex, primary screen, cell-based, HEK293, calcium dye fluorescence, uHTS. CRF-binding protein / CRF receptor 2 complex (human). calcium dye fluorescence (FLIPR); percent of saturating CRF peptide response. activation, % at 13.2 µM. hit rate 0.46% among 350,000;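 active means activation of at least 50%, plus an integration ratio under a set limit after plate pattern correction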;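 further: plate controls were neutral control wells without compound for no effect and CRF at EC100 for full effect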
CRFR2-BP antag – antagonists of CRF-BP/CRF-R2 complex, primary screen, cell-based, HEK293, calcium dye fluorescence, uHTS; CRF-induced calcium fluorescence; inhibition, % at 11.8 µM; hit rate 0.59% among 350,000; AID 588475, 2011;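 active means inhibition of the ligand-induced calcium signal above about 50% at the single tested concentration, limit read from the data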
aDG glyco act – activators of alpha-DG glycosylation, primary screen, uHTS, Pro5-aDG cells, AlphaScreen | hit rate 0.22% among 360,000 | alpha-DG glycosylation AlphaScreen (IIH6); 0% Pro5, 100% B10-LARGE cell signal | activation, % at 10 µM;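 active means activation of at least 8% versus controls, or a plate z-score of at least 8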;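 further: Pro5 are CHO cells carrying HIG-tagged alpha-DG that lacks glycosylation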
H9c2 protect – cardioprotection against H2O2-induced cell death, primary screen, uHTS, H9c2 cells, ATPLite luminescence; H9c2 cardiomyocytes, H2O2 injury protection, 2 h; protection from H2O2 cell death, % at 20 µM; hit rate 0.63% among 360,000;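 active means compounds giving at least 50% protection of heart cells from peroxide-induced death in the single-dose screen, raw or plate-pattern-corrected value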;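 further: 0% = DMSO wells with peroxide and 100% = DMSO wells without peroxide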
PfGluPho inh – PfG6PD enzyme inhibitors, primary screen, biochemical, fluorescence intensity, uHTS | PfGluPho enzyme, NADPH resazurin-diaphorase fluorescence | AID 504690, 2011 | inhibition, % at 20 µM | hit rate 0.78% among 350,000;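 active means inhibition reaching at least a set limit at 20 µM in the primary screen, cut at about 59% in these data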;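 further: 0% = DMSO wells with substrate and 100% = DMSO wells lacking glucose-6-phosphate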
FAS TE block – FAS thioesterase domain inhibitors, primary screen, biochemical, fluorescence intensity, uHTS | Fatty acid synthase (Homo sapiens), P49327 | recombinant FAS-TE, OMFH fluorogenic substrate, fluorescence endpoint | inhibition, % at 15 µM | hit rate 0.67% among 360,000 | AID 602261, 2012;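 active means compounds whose normalised, plate-corrected inhibition of enzyme fluorescence in the single-dose primary screen is 50% or more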;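 further: 0% = DMSO with enzyme and 100% = substrate without enzyme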
Starred values were filed as active, the others as inactive; / = not tested or not shown. This is a sample that favours compounds with a hit; in the whole collection about 3.2% have one here.

SMILES	CRFBP-R2 agonist	CRFR2-BP antag	aDG glyco act	H9c2 protect	PfGluPho inh	FAS TE block
Brc1ccccc1-c1nnc(CSc2nnnn2-c2ccccc2)o1	-0.1	111.5*	-0.1	-5.3	-12.5	7.2
CC(=O)N1CCN(C(=O)CCc2nc3ccccc3c(=O)[nH]2)CC1	7.6	-42.9	-0.3	61.3*	-15.1	-6.2
C=C1[C@H]2O[C@H]2[C@@H](OC(C)=O)[C@@]2(C)[C@@H](OC(C)=O)C[C@@H](OC(C)=O)[C@@](C)(O)[C@@H]2[C@@H](OC(C)=O)[C@@]2(O)[C@@H](C)C(=O)O[C@H]2[C@H]1Cl	1.0	4.3	0.7	2.4	17.4	-5.3
CCOC(=O)CSc1nnc(NC(=O)c2ccc3c(c2)OCO3)s1	-1.8	-11.5	-0.1	-17.5	49.6	-11.2
CCOC(=O)c1sc(N)c(C(=O)OCC)c1C	-0.6	5.6	0.1	0.4	13.5	2.4
COc1ccc(N/C=C(\C#N)c2nc3ccccc3n2C)c(OC)c1	13.3	-27.3	-1.0	49.5*	13.0	23.3
CCc1ccccc1N1C(=O)C2CC(C)=C(C)CC2C1=O (stereo unspecified)	-0.2	50.2*	-0.1	-1.4	-19.9	-6.0
CC1=C(C(=O)N2CCCCCC2)CC(CC(=O)NCCCCc2ccccc2)C(=O)N1Cc1ccccc1 (stereo unspecified)	/	/	0.1	6.5	/	10.4
COc1cc(NS(=O)(=O)c2ccc(NC(=O)/C=C/C(=O)O)cc2)nc(OC)n1	-0.2	7.2	0.0	-3.0	-11.6	-4.5
COCCn1c(-c2ccsc2)nc2c1c(=O)[nH]c(=O)n2CC(C)C	47.8	51.2*	0.0	3.3	1.1	-4.9
C=CCc1cccc(/C=N/NC(=O)CCC(=O)Nc2ccc(F)cc2)c1O	-0.1	32.4	0.8	56.6*	-33.9	13.1
COc1ccc(CNC(=O)CSCc2ccccc2Cl)cc1	0.3	3.5	0.0	0.6	0.2	-8.3
COc1ccc(CC(=O)Nc2ccc(S(=O)(=O)N3CCN(C)CC3)cc2)cc1	-0.2	2.6	-0.1	1.1	4.2	-6.5
O=C(NCCc1cccc(C(F)(F)F)c1)C1CCC(=O)N(CCc2cccc(F)c2)C1 (stereo unspecified)	-2.4	37.7	0.0	-3.8	2.0	-2.2
CCOC(=O)/C(C#N)=C\c1ccc(N2CCN(C/C=C/c3ccccc3)CC2)cc1	54.6*	-61.8	0.7	-12.9	-0.3	-3.6
NC(=O)c1ccsc1NC(=O)COC(=O)c1ccc([N+](=O)[O-])o1	-0.4	-1.7	0.3	40.5	15.3	2.5
O=C(Nc1ccccc1C(=O)N1CCCC1)c1ncoc1-c1cccc(Cl)c1	1.1	-13.3	0.0	0.1	8.0	14.8
O=C1c2ccccc2C(=O)N1CCCc1c[nH]c2ccc(Cl)cc12	0.2	-55.7	0.3	-8.5	6.6	29.9
Cc1ccc(CNC(=O)c2ccc3c(=O)c(O)c(-c4ccc(C)cc4)[nH]c3c2)cc1	14.9	2.7	2.8	59.2*	-36.9	-15.0
O=C(NN=Cc1ccc(O)cc1O)c1ccccc1NS(=O)(=O)c1cccs1	-4.5	-9.6	0.1	51.4*	-28.5	20.3
Cn1c(COc2ccc([N+](=O)[O-])cc2)nnc1SCC(N)=O	-1.7	-4.1	-0.1	-4.4	20.9	-5.4
Cc1nc2ccccc2n1-c1ccccc1	-2.9	-5.2	0.1	4.7	-13.1	-2.2
CCCN1CCc2c(sc(NC(=O)c3ccc(S(=O)(=O)N4CCN(C(=O)OCC)CC4)cc3)c2C(N)=O)C1	108.3*	-72.4	12.4*	-2.6	7.5	-94.8
O=C(NCCS(=O)(=O)N1CCCCCC1)c1ccc(F)cc1	-0.8	9.9	0.4	1.8	5.2	-2.3
O=C(NC(C(=O)N/N=C/c1cccnc1)c1n[nH]c(=O)c2ccccc12)c1ccccc1 (stereo unspecified)	95.9*	-58.5	-0.2	12.4	8.6	-7.2
SMILES	CRFBP-R2 agonist	CRFR2-BP antag	aDG glyco act	H9c2 protect	PfGluPho inh	FAS TE block
CCOCCCN(Cc1cc2cc(C)cc(C)c2[nH]c1=O)C(=O)N(CC)CC	-1.3	51.6*	0.4	4.4	3.4	-6.1
COc1ccc(S(=O)(=O)N(C)CC(=O)NC2CCCCC2)cc1OC	-0.3	51.4*	0.0	-0.4	-17.8	-4.1
CCC(C)(C)NC(=O)c1ccc2c(c1)N(CC(=O)N1CCCC1)C(=O)C(C)(C)O2	-1.0	-6.0	0.0	5.3	-9.0	-2.1
COc1cccc(/C=C2\C(=O)C(=O)c3ccccc32)c1	-3.4	76.3*	0.0	-0.1	13.0	0.1
CNC(=O)c1c(NC(=O)c2ccc(S(=O)(=O)N3CCCCC3)cc2)sc2c1CCN(C(C)C)C2	45.3	-67.1	-0.1	-1.5	7.0	-13.9
CCOC(=O)c1ccc(NC(=O)c2nc[nH]c2C(=O)NCCCCNC(=O)c2[nH]cnc2C(=O)Nc2ccc(C(=O)OCC)cc2)cc1	0.1	8.7	-0.8	57.7*	0.0	-5.3
O=C(N/N=C/c1ccc(O)cc1O)NC12CC3CC(CC(C3)C1)C2	-0.5	-18.3	0.1	51.8*	-13.3	-85.7
COc1ccc(-n2c(O)c(/C=N/NS(=O)(=O)c3ccc(C)cc3)c3ccccc3c2=O)cc1OC	101.5*	-153.8	0.0	-5.9	20.8	-30.3
CN(C(=O)Nc1ccccc1)C1CCS(=O)(=O)C1 (stereo unspecified)	4.1	-2.8	-0.2	7.9	-2.5	-4.5
CCCNC(=O)C1(C)CCCN(Cc2ccc(C(=O)OCC)o2)C1 (stereo unspecified)	/	/	-0.1	-5.2	/	-2.5
CCSc1nnc(NC(NC(C)=O)(C(F)(F)F)C(F)(F)F)s1	0.6	2.7	0.1	2.3	17.8	-9.4
C[C@H]1O[C@@H](O[C@H]2CC[C@@]3(C)C(CC[C@]4(C)C3C=C[C@]35OC[C@@]6(CCC(C)(C)C[C@H]63)[C@@H](O)C[C@]54C)[C@]2(C)CO)[C@H](O)[C@@H](O[C@@H]2O[C@H](CO)[C@@H](O)[C@H](O)[C@H]2O)[C@H]1O (stereo partly specified)	87.0*	-45.9	-0.3	-1.9	5.2	-0.5
COc1cc(/C=C2\SC(=S)N(NC(=O)c3cccc(O)c3)C2=O)ccc1O	64.4*	-61.6	-0.3	7.3	-42.3	-5.4
O=[N+]([O-])c1ccccc1SNc1ccccc1	-5.0	27.1	-0.3	-8.8	7.8	29.9
O=C(Nc1cc(=O)c2ccccc2o1)N1CCCCC1	-0.1	-2.1	-0.2	104.2*	-5.4	-10.3
COc1ccc2[nH]c(=O)c(CN(Cc3cccs3)S(=O)(=O)c3cccc4nsnc34)cc2c1	0.2	-11.1	-0.5	73.1*	11.6	10.7
Oc1ccc2c(c1)OCC1(O)Cc3cc(O)c(O)cc3C21 (stereo unspecified)	34.8	-24.7	0.2	2.4	57.0	-17.9
COc1cc(/C=C2\CC/C(=C\c3ccc(OCCO)c(OC)c3)C2=O)ccc1OCCO	447.7	-483.2	-1.0	81.2*	10.3	-9.9
